WRN helicase inh – blocks human WRN helicase; Potency, µM (titrated, usually from 114 µM), hits mostly inhibitors; Q14191; WRN helicase unwinding, fluorescent forked duplex, kinetic; AID 651768; 360,000 tested, 0.46% active; further: nearly all actives have a fitted effect of over 55% in size
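WRN at 20 nM final was preincubated with compound for 15 min at room temperature; reaction started with 100 nM forked duplex oligonucleotide carrying fluorophore and quencher plus 2 mM ATP (final). Unwinding followed kinetically by red fluorescence (ex 525/em 598 nm).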
POLI inh – inhibitors of human DNA polymerase iota; Potency, µM (titrated, usually from 115 µM), actives largely listed as inhibitors; 390,000 tested, 1% active; Q9UNA4; Pol iota fluorescent replication assay, 10 min
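Fluorescent replication assay read twice, at 0 min and 10 min after adding 50 nM (final) substrate. Enzyme (10 nM) and compounds were first incubated 15 min at room temperature; enzyme-free buffer wells were negative controls.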
Pol eta inh-1 – inhibitors of human DNA polymerase eta | Potency, µM (highest dose often 114 µM), most hits filed as inhibitors | 390,000 tested, 1.2% active | recombinant Pol eta, fluorescent DNA replication assay | AID 588591
Target sequence (Q9Y253 whole entry, looked up): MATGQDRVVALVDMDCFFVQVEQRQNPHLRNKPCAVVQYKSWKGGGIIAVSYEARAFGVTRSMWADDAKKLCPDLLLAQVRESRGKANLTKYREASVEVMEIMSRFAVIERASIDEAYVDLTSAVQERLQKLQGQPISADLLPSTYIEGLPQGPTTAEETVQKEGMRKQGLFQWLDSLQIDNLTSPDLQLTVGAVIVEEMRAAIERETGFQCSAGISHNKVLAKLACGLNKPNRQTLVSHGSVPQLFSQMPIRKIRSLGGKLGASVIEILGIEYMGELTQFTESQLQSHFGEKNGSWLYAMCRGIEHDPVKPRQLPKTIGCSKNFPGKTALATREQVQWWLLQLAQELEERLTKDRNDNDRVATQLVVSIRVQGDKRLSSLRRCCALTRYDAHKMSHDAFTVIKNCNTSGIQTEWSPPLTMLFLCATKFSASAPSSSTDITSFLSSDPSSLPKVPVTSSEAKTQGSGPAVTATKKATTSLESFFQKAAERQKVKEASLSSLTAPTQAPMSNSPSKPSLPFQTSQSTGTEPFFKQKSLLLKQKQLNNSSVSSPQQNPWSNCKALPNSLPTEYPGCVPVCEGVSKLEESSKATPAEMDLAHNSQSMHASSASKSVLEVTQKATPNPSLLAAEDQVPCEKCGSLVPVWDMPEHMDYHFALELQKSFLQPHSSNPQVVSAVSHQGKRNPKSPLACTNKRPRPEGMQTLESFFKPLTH
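Pol eta (10 nM) was preincubated with compounds for 15 min at room temperature, after which fluorescent replication substrate (50 nM final) was added to start the reaction. Fluorescence was read kinetically at 0 and 10 min.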
Pol beta inh – blocks human DNA polymerase beta activity; P06746; Pol beta primer extension/strand displacement, fluorescence kinetic; Potency, µM (series often up to 114 µM), most hits filed as inhibitors; 340,000 tested, 1.3% active
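Pol beta (10 nM) and compounds were preincubated 15 min at room temperature, then 50 nM substrate (final) started primer extension/strand displacement. Reads were taken at 0 and 10 min; concentration-response data were fitted to a four-parameter Hill equation.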
Pol kappa inh-1 – DNA polymerase kappa (human) inhibition; Potency, µM (titrated, usually from 107 µM), hits mostly inhibitors; purified Pol kappa, fluorescent DNA synthesis assay, 10 min; Q9UBT6; 400,000 tested, 0.53% active
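First, compounds were pin-transferred onto 10 nM Pol kappa. After 15 min at room temperature, substrate was added to 50 nM final. Fluorescence was then measured kinetically at 0 and 10 min.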
TbPGK inh – validation of Trypanosoma brucei phosphoglycerate kinase inhibitors; 500 tested, 79% active; TbPGK coupled GAPDH assay, Kinase-Glo luminescence; Potency, µM (series often up to 57.5 µM), hits mostly inhibitors; AID 686980; shares compounds with Pol kappa inh-1; further: nearly all actives have a fitted effect of over 65% in size
POLI cherry-pick – Human Pol iota inhibitor confirmatory assay; shares compounds with Pol kappa inh-1; Pol iota primer extension, TAMRA/BHQ fluorescence; Potency, µM, usual class: inhibitors; 1,500 tested, 77% active; AID 720496
Pol kappa inh-2 – Pol kappa (human) inhibition, cherry-pick confirmation | shares compounds with Pol eta inh-1 | purified Pol-kappa, fluorescent strand-displacement substrate | Potency, µM, hits mostly inhibitors | 920 tested, 76% active
Pol eta inh-2 – confirmation of human DNA polymerase eta inhibitors. shares compounds with Pol eta inh-1. Pol eta primer extension, TAMRA/BHQ fluorescence, 10 min. Potency, µM, usual class: inhibitors. 2,600 tested, 64% active. AID 720502
Large screens that a line does not name were inactive (follow-up assays come after a bar, where shown); ! = repeats disagree. This is a sample that favours compounds with a hit; in the whole collection about 2.3% have one here. The call rests on the fitted dose curve; in most records, active means well fitted curve in the direction sought with a large enough effect; inconclusive means small, poorly fitted or top-dose-only effect, or another doubt; inactive means no such curve, though single readings can be large; an effect the other way counts as inactive or inconclusive.

O=[N+]([O-])c1ccc2c(c1)C=C/C2=C\c1ccccc1	none (no result: WRN helicase inh, Pol eta inh-1, Pol beta inh)
C=CCn1c(C)nnc1SCC(=O)N1c2ccccc2NC(=O)C1(C)C	none (no result: POLI inh, Pol beta inh, Pol kappa inh-1)
COc1ccc(NC(=O)CCS(=O)(=O)c2ccc(OC)cc2)cc1	none
CCOC(=O)CC(NS(=O)(=O)c1ccc2[nH]cc(C(=O)O)c(=O)c2c1)c1ccc(OCC)c(OC)c1 (centres undefined)	POLI inh 20µM, Pol eta inh-1 4µM, Pol beta inh 3.5µM, Pol kappa inh-1 50µM | POLI cherry-pick 34 | Pol eta inh-2 27
CCOC(=O)c1sc2nc3c(SCC(=O)O)cc(C(=O)c4cc(F)ccc4O)cn3c(=O)c2c1C	POLI inh inconclusive, Pol eta inh-1 20µM, Pol beta inh 10µM, Pol kappa inh-1 50µM | POLI cherry-pick 19 | Pol eta inh-2 27
CN(C)C(=O)COC(=O)c1ccc(S(=O)(=O)NCc2ccco2)cc1	POLI inh inconclusive, Pol eta inh-1 22µM, Pol beta inh 25µM, Pol kappa inh-1 inconclusive | POLI cherry-pick 60 | Pol eta inh-2 38
Nc1cccc2c(O)cc(S(=O)(=O)O)cc12	WRN helicase inh inconclusive, POLI inh 3.2µM, Pol eta inh-1 2.8µM, Pol kappa inh-1 8.9µM (no result: Pol beta inh) | TbPGK inh 5.2µM | POLI cherry-pick 6.7 | Pol kappa inh-2 2.7 | Pol eta inh-2 6
O=c1cc(-c2ccc(O)c(O)c2)oc2c1ccc1ccccc12	WRN helicase inh inconclusive, POLI inh 10µM, Pol eta inh-1 3.2µM, Pol kappa inh-1 35µM (no result: Pol beta inh) | POLI cherry-pick 27 | Pol kappa inh-2 21 | Pol eta inh-2 4.8
O=S(=O)(O)c1cc(O)c(N=Nc2ccc(O)cc2O)c2ccccc12	WRN helicase inh 40µM, Pol eta inh-1 10µM, Pol kappa inh-1 20µM (no result: POLI inh, Pol beta inh) | TbPGK inh 23µM | POLI cherry-pick 19 | Pol kappa inh-2 34 | Pol eta inh-2 38
Cc1ccc(NC(=O)Cc2ccc(-n3c(C)nc4cccnc43)cc2)c(Cl)c1	none (no result: WRN helicase inh)
O=C(Nc1ccc(Br)cn1)c1cccc(-c2cc3ccccc3oc2=O)c1	Pol eta inh-1 inconclusive, Pol beta inh inconclusive
Cc1ccc(-c2nnn(CC(=O)NCC3CC3)n2)o1	none
CCn1c(CN2CCCCC2)nc2cc(NC(=O)c3cccc([N+](=O)[O-])c3)ccc21	none (no result: WRN helicase inh)
COc1cc(OC)c2c(-c3ccccc3)cc(=O)oc2c1C(CC(=O)N1CCCC1)c1ccc(N(C)C)cc1 (centres undefined)	none (no result: WRN helicase inh, Pol eta inh-1, Pol beta inh)
C/C(=N\NC(=O)c1cccc([N+](=O)[O-])c1)c1ccco1	POLI inh inconclusive
Cc1ccccc1NC(=O)c1cc(-c2ccco2)nc2ccccc12	WRN helicase inh inconclusive, POLI inh 40µM, Pol eta inh-1 45µM, Pol kappa inh-1 89µM (no result: Pol beta inh) | POLI cherry-pick 53 | Pol eta inh-2 48
CCc1ccccc1NC(=O)c1ccc(Cn2nc(N3CCN(c4ccccc4)CC3)ccc2=O)o1	POLI inh 79µM, Pol beta inh 16µM, Pol kappa inh-1 inconclusive (no result: WRN helicase inh) | POLI cherry-pick inconclusive | Pol kappa inh-2 34 | Pol eta inh-2 76
O=C(Cc1cccs1)Nc1ccc(Cl)cc1	POLI inh inconclusive
CN(C)C(CNC(=O)c1cc(-c2ccco2)nc2ccccc12)c1ccccc1 (centres undefined)	WRN helicase inh inconclusive, POLI inh inconclusive, Pol eta inh-1 11µM, Pol kappa inh-1 25µM (no result: Pol beta inh) | POLI cherry-pick 34 | Pol eta inh-2 76
C(=C\c1ccc2ccccc2n1)/c1cccnc1	none (no result: WRN helicase inh, Pol eta inh-1, Pol beta inh)
O=C1SC(c2ccccc2)=N/C1=C/c1ccco1	none
COc1ccc(/C=C2\C(=O)NC(=O)c3ccccc32)cc1OC	POLI inh 32µM, Pol eta inh-1 20µM (no result: Pol beta inh) | POLI cherry-pick 84 | Pol eta inh-2 30
O=C(CN1C(=O)/C(=C/c2ccco2)SC1=S)Nc1ccc(C(=O)O)c(O)c1	WRN helicase inh 35µM, Pol eta inh-1 3.5µM, Pol beta inh 11µM | TbPGK inh 33µM | POLI cherry-pick 15 | Pol eta inh-2 6.7
O=C(O)CSc1cc(C(=O)c2ccccc2O)cn2c(=O)c3c(-c4ccccc4)csc3nc12	WRN helicase inh inconclusive, POLI inh inconclusive, Pol eta inh-1 14µM, Pol beta inh 45µM, Pol kappa inh-1 inconclusive | POLI cherry-pick 21 | Pol eta inh-2 27
CN(C)CCCNc1c2ccccc2nc2ccccc12	WRN helicase inh inconclusive, POLI inh 8.9µM, Pol eta inh-1 22µM, Pol beta inh 2.2µM, Pol kappa inh-1 25µM | POLI cherry-pick 11 | Pol kappa inh-2 9.5
CC12CCC=CC1C(c1ccc(C(F)(F)F)cc1)N(Cc1ccccc1)C2=O (centres undefined)	none (no result: WRN helicase inh, Pol eta inh-1, Pol beta inh)
N=C1/C(=C\c2ccc(-c3ccc(C(=O)O)cc3)o2)C(=O)N=C2SC=C(c3ccccc3)N12	POLI inh inconclusive, Pol eta inh-1 3.5µM, Pol beta inh inconclusive, Pol kappa inh-1 50µM | POLI cherry-pick 38 | Pol eta inh-2 27
CC(C)(C)c1ccc(OCCn2c(CCNC(=O)C3CCCCC3)nc3ccccc32)cc1	POLI inh inconclusive (no result: WRN helicase inh, Pol eta inh-1, Pol beta inh)
CCCCN(CCC#N)c1ccc(/C=C/c2ccnc3ccccc23)cc1	none (no result: WRN helicase inh, Pol eta inh-1, Pol beta inh)
CC(=O)Nc1ccn(C2OC(C(COC(C)=O)NC(=O)C3CCCN3C(=O)OC(C)(C)C)C(OC(C)=O)C2OC(C)=O)c(=O)n1 (centres undefined)	none (no result: WRN helicase inh, Pol eta inh-1, Pol beta inh)
CN(C)CCCNc1nc(-c2ccccc2)nc2ccccc12	none
O=C(/C=C/c1ccco1)N(c1ccccn1)c1ccccn1	WRN helicase inh 50µM, POLI inh inconclusive, Pol eta inh-1 8.9µM, Pol beta inh 3.5µM, Pol kappa inh-1 32µM | POLI cherry-pick 17 | Pol eta inh-2 24
COc1ccc(CNC(=O)CCc2c(C)c3cc4c(C)coc4cc3oc2=O)cc1	POLI inh inconclusive (no result: WRN helicase inh)
O=C(CCn1c(=O)c2cccn2c2cccnc21)N1CCN(c2ccccc2F)CC1	none (no result: WRN helicase inh)
C#CCNC(=O)C1=C[C@@H](c2ccccc2)C[C@@H](OCc2ccc(CO)cc2)O1	none
